# Reference: PubChem BioAssay (NCATS)
# Inconclusive results are not listed. Where a call stands in place of a potency, no number is given. Values without a mark were called inactive. Active and inactive are the calls of the source. Calls come from the whole dose curve; as a rule, active = well fitted inhibition curve with a large enough effect; inconclusive = small, poorly fitted or top-dose-only effect; inactive = flat fitted curve, though single readings scatter. Where a SMILES comes first, the peptide text is derived from it. Bridges are numbered along the chain shown (N, C = ends). [ ]: non-standard residue; d: D form. hArg = N=C(N)NCCCC[C@H](N)C(=O)O; Mpa = O=C(O)CCS
# Assays:
# P93_24 = assay: qHTS profiling for inhibitors of Plasmodium falciparum proliferation (AID 504749); note: potency is the fitted concentration of half-maximal effect; settings: P. falciparum in erythrocytes, SYBR Green DNA, 72 h; series mostly up to 28.7 µM
# How it was run: (§1)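 SYBR Green fluorescence of parasite DNA, read after lysis and overnight dark incubation, measured growth over 72 h in erythrocyte culture at 0.3% parasitemia and 2.5% hematocrit. Data normalised to DMSO and 0.29 uM artemisinin, with plate-drift correction.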
# P94_40 = assay: as above; settings: P. falciparum in erythrocytes, SYBR Green DNA, 72 h; series mostly up to 28.7 µM
# How it was run: as §1
# PAD = assay: as above; settings: P. falciparum in erythrocytes, SYBR Green DNA, 72 h; series mostly up to 28.7 µM
# How it was run: as §1
# PC15 = assay: as above; settings: P. falciparum in erythrocytes, SYBR Green DNA, 72 h; series mostly up to 28.7 µM
# How it was run: as §1
# PC26 = assay: as above; settings: P. falciparum in erythrocytes, SYBR Green DNA, 72 h; series mostly up to 28.7 µM
# How it was run: as §1
# PC49 = assay: as above; settings: P. falciparum in erythrocytes, SYBR Green DNA, 72 h; series mostly up to 28.7 µM
# How it was run: as §1
# SC27B = assay: as above; settings: P. falciparum in erythrocytes, SYBR Green DNA, 72 h; series mostly up to 28.7 µM
# How it was run: as §1
# TAB109 = assay: as above; settings: P. falciparum in erythrocytes, SYBR Green DNA, 72 h; series mostly up to 28.7 µM
# How it was run: as §1
# TAB113 = assay: as above; settings: P. falciparum in erythrocytes, SYBR Green DNA, 72 h; series mostly up to 28.7 µM
# How it was run: as §1
# TAB165 = assay: as above; settings: P. falciparum in erythrocytes, SYBR Green DNA, 72 h; series mostly up to 28.7 µM
# How it was run: as §1
# W2 = assay: as above; settings: P. falciparum in erythrocytes, SYBR Green DNA, 72 h; series mostly up to 28.7 µM
# How it was run: as §1
# CRL-7250 = normal cell line; assay: Cytotoxic Profiling of Annotated Libraries Using Quantitative High-Throughput Screening (AID 1296008); settings: Five cell lines viability, CellTiter-Glo ATP luminescence, 48-72 h; hits give low values
# How it was run: (§2)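 Cytotoxicity was measured as CellTiter-Glo ATP luminescence, read after 10 min at room temperature. Compound treatment of the cells lasted 48 or 72 hr at 37 degrees Celsius in a qHTS format.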
# HEK293 = assay: as above; settings: Five cell lines viability, CellTiter-Glo ATP luminescence, 48-72 h; hits give low values
# How it was run: as §2
# HaCat [1] = assay: as above; settings: Five cell lines viability, CellTiter-Glo ATP luminescence, 48-72 h; hits give low values
# How it was run: as §2
# NIH3T3 = assay: as above; settings: Five cell lines viability, CellTiter-Glo ATP luminescence, 48-72 h; hits give low values
# How it was run: as §2
# HACAT [2] = assay: qHTS assay to identify novel small-molecules to repurpose for Merkel cell carcinoma treatment (AID 1296009); settings: MCC and control cell lines, CellTiter-Glo viability, 72 h; at 44.8 µM (top of the series) unless noted
# How it was run: (§3)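 Cell viability, measured as CellTiter-Glo luminescence, was normalized between DMSO and no-cell wells. The cells had been exposed to 8- or 11-point compound dilutions for 72 hr at 37 degree celsius.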
# MCC-13 = assay: as above; settings: MCC and control cell lines, CellTiter-Glo viability, 72 h; series mostly up to 46 µM
# How it was run: as §3
# MCC-26 = assay: as above; settings: MCC and control cell lines, CellTiter-Glo viability, 72 h; series mostly up to 46 µM
# How it was run: as §3
# HEK293T = assay: as above; settings: MCC and control cell lines, CellTiter-Glo viability, 72 h; at 44.8 µM (top of the series) unless noted
# How it was run: as §3
# Note: nearly all actives have a fitted effect of over 60% in size.
structure (smiles),measurement,setting,value
N[C@@H](Cc1ccc(O)cc1)C(=O)O,Potency,P93_24,inactive
same,Potency,P94_40,inactive
same,Potency,PAD,inactive
same,Potency,PC15,inactive
same,Potency,PC26,inactive
same,Potency,PC49,inactive
same,Potency,SC27B,inactive
same,Potency,TAB109,inactive
same,Potency,TAB113,inactive
same,Potency,TAB165,inactive
same,Potency,W2,inactive
same,max response,CRL-7250,1.09%
same,max response,HEK293,3.89%
same,outcome,HaCat [1],inactive
same,outcome,NIH3T3,inactive
same,outcome,HACAT [2],inactive [at 9.27 µM]
same,"activity change, negative = cytotoxicity",MCC-13,12.1% [at 9.22 µM]
same,"activity change, negative = cytotoxicity",MCC-26,4.77% [at 9.22 µM]
CC1CCN(CCCC(=O)c2ccc(F)cc2)CC1,Potency,P93_24,inactive
same,Potency,P94_40,inactive
same,Potency,PAD,inactive
same,Potency,PC15,inactive
same,Potency,PC26,inactive
same,Potency,PC49,inactive
same,Potency,SC27B,inactive
same,Potency,TAB109,inactive
same,Potency,TAB113,inactive
same,Potency,TAB165,inactive
same,max response,CRL-7250,-0.306%
same,max response,HEK293,-0.532%
same,outcome,HaCat [1],inactive
same,max response,NIH3T3,-1.04%
same,outcome,HACAT [2],inactive
same,outcome,MCC-13,inactive
same,outcome,MCC-26,inactive
COc1ccc(-c2cc(=O)c3c(O)cc(O[C@@H]4O[C@H](CO[C@@H]5O[C@@H](C)[C@H](O)[C@@H](O)[C@H]5O)[C@@H](O)[C@H](O)[C@H]4O)cc3o2)cc1O,max response,CRL-7250,-26.4%
same,outcome,HEK293,inactive
same,max response,HaCat [1],-10.9%
same,max response,NIH3T3,-0.449%
same,outcome,HEK293T,inactive
same,outcome,MCC-13,inactive
same,outcome,MCC-26,inactive
O=c1[nH]c(=O)c2ccccc2o1,Potency,P93_24,inactive
same,Potency,P94_40,inactive
same,Potency,PAD,inactive
same,Potency,PC15,inactive
same,Potency,PC26,inactive
same,Potency,PC49,inactive
same,Potency,SC27B,inactive
same,Potency,TAB109,inactive
same,Potency,TAB113,inactive
same,Potency,TAB165,inactive
same,Potency,W2,inactive
same,outcome,CRL-7250,inactive
same,max response,HEK293,1.22%
same,outcome,HaCat [1],inactive
same,max response,NIH3T3,-16.8%
same,outcome,HACAT [2],inactive
same,outcome,MCC-13,inactive
same,outcome,MCC-26,inactive
NC(=O)[C@@H]1CSSCCC(=O)N[C@@H](CCCCN=C(N)N)C(=O)NCC(=O)N[C@@H](CC(=O)O)C(=O)N[C@@H](Cc2c[nH]c3ccccc23)C(=O)N2CCC[C@H]2C(=O)N1 ([Mpa][hArg]GDWPC-NH2; disulfide 1-7),Potency,P93_24,inactive
same,Potency,P94_40,inactive
same,Potency,PAD,inactive
same,Potency,PC15,inactive
same,Potency,PC26,inactive
same,Potency,PC49,inactive
same,Potency,SC27B,inactive
same,Potency,TAB109,inactive
same,Potency,TAB113,inactive
same,Potency,TAB165,inactive
same,Potency,W2,inactive
same,outcome,CRL-7250,inactive
same,max response,HEK293,-7.03%
same,outcome,HaCat [1],inactive
same,max response,NIH3T3,-4.92%
same,outcome,HACAT [2],inactive
same,outcome,MCC-13,inactive
same,outcome,MCC-26,inactive
O=C(Cn1ccnc1[N+](=O)[O-])NCc1ccccc1,Potency,P93_24,inactive
same,Potency,P94_40,inactive
same,Potency,PAD,inactive
same,Potency,PC15,inactive
same,Potency,PC26,inactive
same,Potency,PC49,inactive
same,Potency,SC27B,inactive
same,Potency,TAB109,inactive
same,Potency,TAB113,inactive
same,Potency,TAB165,inactive
same,Potency,W2,inactive
same,max response,CRL-7250,0.299%
same,max response,HEK293,-3.43%
same,outcome,HaCat [1],inactive
same,max response,NIH3T3,3.14%
same,outcome,HACAT [2],inactive
same,outcome,MCC-13,inactive
same,outcome,MCC-26,inactive
CN1C[C@@H]2C[C@H]1CN2c1cc2c(cc1F)c(=O)c(C(=O)O)cn2C1CC1,Potency,P93_24,1580 nM (active)
same,Potency,PAD,inactive
same,Potency,PC49,inactive
same,Potency,TAB113,inactive
same,Potency,W2,953 nM (active)
same,max response,CRL-7250,2.35%
same,max response,HEK293,-22.9%
same,outcome,HaCat [1],inactive
same,max response,NIH3T3,-10.1%
same,outcome,HACAT [2],inactive [at 17.4 µM]
same,outcome,MCC-13,inactive
same,outcome,MCC-26,inactive
CC[C@H](C)[C@H](N)C(=O)O,max response,CRL-7250,-1.3%
same,max response,HEK293,-2.12%
same,outcome,HaCat [1],inactive
same,max response,NIH3T3,-5.18%
same,outcome,HACAT [2],inactive
same,outcome,MCC-13,inactive
same,outcome,MCC-26,inactive
CC(=O)Nc1ccc(C(=O)O)cc1,Potency,P93_24,inactive
same,Potency,P94_40,inactive
same,Potency,PAD,inactive
same,Potency,PC15,inactive
same,Potency,PC26,inactive
same,Potency,PC49,inactive
same,Potency,SC27B,inactive
same,Potency,TAB109,inactive
same,Potency,TAB113,inactive
same,Potency,TAB165,inactive
same,Potency,W2,inactive
same,max response,CRL-7250,-0.409%
same,outcome,HEK293,inactive
same,max response,HaCat [1],3.25%
same,max response,NIH3T3,-2.27%
same,outcome,HEK293T,inactive
same,outcome,MCC-13,inactive
same,outcome,MCC-26,inactive
Cc1ccc(S(=O)(=O)NC(=O)NC2CCCCCCC2)cc1,Potency,P93_24,inactive
same,Potency,P94_40,inactive
same,Potency,PAD,inactive
same,Potency,PC15,inactive
same,Potency,PC26,inactive
same,Potency,PC49,inactive
same,Potency,SC27B,inactive
same,Potency,TAB109,inactive
same,Potency,TAB113,inactive
same,Potency,TAB165,inactive
same,Potency,W2,inactive
same,max response,CRL-7250,-5.06%
same,max response,HEK293,4.09%
same,outcome,HaCat [1],inactive
same,max response,NIH3T3,3.55%
same,outcome,HACAT [2],inactive
same,outcome,MCC-13,inactive
same,outcome,MCC-26,inactive
C/C=C/C(=O)N(CC)c1ccccc1C,max response,CRL-7250,-6.75%
same,max response,HEK293,0.227%
same,max response,HaCat [1],0.376%
same,max response,NIH3T3,1.85%
same,outcome,MCC-13,inactive
same,outcome,MCC-26,inactive
C[C@@H](N)C(=O)O,Potency,P93_24,inactive
same,Potency,P94_40,inactive
same,Potency,PAD,inactive
same,Potency,PC15,inactive
same,Potency,PC26,inactive
same,Potency,PC49,inactive
same,Potency,SC27B,inactive
same,Potency,TAB109,inactive
same,Potency,TAB113,inactive
same,Potency,TAB165,inactive
same,Potency,W2,inactive
same,max response,CRL-7250,0.494%
same,outcome,HEK293,inactive
same,max response,HaCat [1],-6.96%
same,max response,NIH3T3,-0.0264%
same,outcome,HEK293T,inactive
same,outcome,MCC-13,inactive
same,outcome,MCC-26,inactive
Cc1cc(-n2nc3ccc(Cl)cc3n2)c(O)c(C(C)(C)C)c1,Potency,PC15,inactive
same,Potency,PC26,inactive
same,Potency,PC49,inactive
same,Potency,SC27B,inactive
same,Potency,W2,inactive
same,max response,CRL-7250,-3.44%
same,max response,HEK293,4.97%
same,outcome,HaCat [1],inactive
same,max response,NIH3T3,3.2%
same,outcome,HACAT [2],inactive
same,outcome,MCC-13,inactive
same,outcome,MCC-26,inactive
CCOC(=O)OC(C)OC(=O)[C@@H]1N2C(=O)[C@@H](NC(=O)[C@H](N)c3ccccc3)[C@H]2SC1(C)C (stereo partly drawn),max response,CRL-7250,-4.78%
same,max response,HEK293,-9.36%
same,outcome,HaCat [1],inactive
same,outcome,NIH3T3,inactive
same,outcome,HACAT [2],inactive
same,outcome,MCC-13,inactive
